Data on 38 molecules can be found in PubChem BioAssay (EPA / NIEHS).

Some structures have more than one record in an assay (separate samples or runs), and their calls can disagree. Active and inactive are the calls of the source. Rule for the calls: active = hit-call score of the fitted dose curve at least 0.9, where 1 is the maximum; inactive = score below 0.9.

For orientation: AC50 means the concentration at which the activity in the assay is half-maximal.

This test in a line: ATG_PXRE_CIS: Attagene CIS-FACTORIAL HepG2 Assay for human Pregnane X Receptor Element (PXRE) (AID 2282957). Conditions: HepG2 Attagene CIS-FACTORIAL PXRE reporter, mRNA; actives raise or lower the signal. How it is done:
ATG_CIS is a cell-based, multiplexed-readout assay that uses HepG2, a human liver cell line, with measurements taken at 24 hours after chemical dosing in a 24-well plate.ATG_PXRE_CIS is one of 52 assay component(s) measured or calculated from the ATG_CIS assay. It is designed to make measurements of mRNA induction, a form of inducible reporter, as detected with fluorescence intensity signals by Reverse transcription polymerase chain reaction (RT-PCR) and Capillary electrophoresis technology.Data from the assay component ATG_PXRE_CIS was analyzed into 1 assay endpoint. This assay endpoint, ATG_PXRE_CIS, was analyzed with bidirectional fitting relative to DMSO as the negative control and baseline of activity. Using a type of inducible reporter, measures of mRNA for gain or loss-of-signal activity can be used to understand the reporter gene at the transcription factor-level as they relate to the gene NR1I2. Furthermore, this assay endpoint can be referred to as a primary readout, because this assay has produced multiple assay endpoints where this one serves a reporter gene function. To generalize the intended target to other relatable targets, this assay endpoint is annotated to the nuclear receptor intended target family, where the subfamily is non-steroidal.
Human liver HepG2 cells are transiently transfected with multiple reporter transcription units (MRTUs) in 6-well plates using FuGene 6 reagent (Roche; 3 ml FuGene/1 mg DNA). The MRTU constructs are regulated by a cis-regulating element (promoter). […] A major difference between the CIS and TRANS system is that in CIS activities of endogenous TFs are measured, whereas the TRANS assay evaluates changes in activities of exogenous, chimeric NR-Gal4 proteins. […] At the end of 24 hour incubation, total RNA was isolated using TriZol reagent (Invitrogen). The isolated RNA is then reverse-transcribed using oligo(dT) primer and Mo-MLV reverse transcriptase (Invitrogen) with DNAse I (Ambion) treatment for 30 min. The one-tenth of the produced cDNA was amplified by PCR using Taq DNA polymerase (Invitrogen) and two reporter sequence-specific primers. The PCR products were fluorescently labeled by primer extension with 6-arboxyfluorescein (6-FAM) 5'-labeled reporter sequence-specific primer (2 min at 95 C, 20 s at 68 C and 10 min at 72 C) and these products were digested with 5U of HpaI (New England Biolabs) for 2h at 37 C. The fragments were purified using Qiaquick PCR columns (Qiagen), analyzed on an ABI 3130xL genetic analyzer (Applied Biosystems) with peak positions identified by using a set of X-rhodamine (ROX)-labeled MapMarker1000 molecular weight standards (BioVentures). The raw capillary electrophoresis data was processed using Attagraph software (Attagene).
For the molecule `CC(C)C(C)(N)C#N` (stereo not given), the AC50 was 26 µM (active). In the case of `CC(C)O.CC(C)O.OCCN(CCO)CCO.OCCN(CCO)CCO.[Ti]`, the outcome was inactive. For the molecule `OC(Cc1ccccc1Cl)(Cn1cncn1)C1(Cl)CC1` (stereo not given), the half-maximal activity concentration (AC50) was 8.32 µM (active). As to `O=S(=O)(F)C(F)(F)C(F)(F)C(F)(F)C(F)(F)F`, the molecule was classed as inactive. Same read-out and setting: the result for `C[As+](C)(C)CC(=O)[O-]` reads “inactive”. As to `O=S1(=O)OC(c2cc(Br)c(O)c(Br)c2)(c2cc(Br)c(O)c(Br)c2)c2ccccc21`, the AC50 is 24.5 µM (active). As to `CCOC(=O)Cc1ccccc1`, the molecule was classed as inactive.

In the case of `CCCCC(CC)C(=O)Cl` (stereo not given), the molecule was classed as inactive. On to `CCOc1cc(C=O)ccc1O`, for which the call was inactive. As to `Nc1ccc(N)cc1`, the concentration at half-maximal activity (AC50) was 33 µM (active) and the molecule was called inactive. Take `ClCCN1CCOCC1`: the call was inactive. Take `O=S(=O)(Oc1ccc(Cl)cc1)c1ccc(Cl)cc1`: the AC50 was 5.87 µM (active). As to `CCCCOC(C)=O`, the molecule was classed as inactive. Regarding `O=C(NC(=O)c1c(F)cccc1F)Nc1cc(Cl)c(F)c(Cl)c1F`, the AC50 is 20.2 µM (active).

With `Cc1cccc(OP(=O)(Oc2cccc(C)c2)Oc2cccc(C)c2)c1`, the AC50 was 1.32 µM (active). With `CN(C)CCN(C)C`, the call was inactive.

For `Nc1c(Oc2ccccc2)cc(O)c2c1C(=O)c1ccccc1C2=O`, the AC50 is 4.42 µM (active). On the same count and under the same terms, to `C=C(C)[C@@H]1CC=C(C=O)CC1` belongs 9.25 µM (active); to `c1ccc2c(c1)Oc1ccccc1O2`, 75.9 µM (active). `Cc1cc(Cl)ccc1N`: the AC50 was 32.8 µM (active) and the result was inactive.

As for `CN(N=O)C(N)=O`, the result was inactive. As for `c1ccc2sc(SNC3CCCCC3)nc2c1`, the AC50 is 27 µM (active). Turning to `c1cc[c]([Sb]([c]2ccccc2)[c]2ccccc2)cc1`, the AC50 is 2.1 µM (active). Same read-out and setting: the result for `CC1(C)[C@H](/C=C2\CCSC2=O)[C@@H]1C(=O)OCc1coc(Cc2ccccc2)c1` reads 0.143 µM (active). Consider `Clc1cccc(Cl)c1Cl`, for which the call was inactive. Consider `Cc1cccc(C)c1NC(=O)CN1CCCC1=O`, for which the AC50 is 100 µM (active). Regarding `CC(C)=CC1C(C(=O)OCc2cccc(Oc3ccccc3)c2)C1(C)C` (stereo not given), the AC50 is 3.43 µM (active). Same read-out and setting: the result for `NC(=O)CCl` reads 27.2 µM (active). Regarding `CCOP(=S)(OCC)SCSc1cc(Cl)ccc1Cl`, the result was inactive. On to `N#Cc1ccccc1Cl`, for which the AC50 was 26.4 µM (active). With `CCOC(=O)CC(=O)CCl`, the call was inactive. Turning to `O=[N+]([O-])c1c2ccccc2cc2ccccc12`, the AC50 was 3.8 µM (active).

With `c1ccc(-c2cccc(-c3ccccc3)c2)cc1`, the AC50 was 11.3 µM (active). With `OCCN(CCO)CCO`, the molecule was classed as inactive.

For `CCCCCCCCCCCCBr`, the result was inactive. Take `CCOP(=O)(OCC)SCCSCC`: the AC50 was 57.2 µM (active).

For the molecule `C#C[C@]1(O)CC[C@H]2[C@@H]3CCC4=CC(=O)CC[C@]4(C)[C@H]3CC[C@@]21C`, the result was inactive. As to `CCCCCCCCCCCCc1cccc(S(=O)(=O)O)c1`, the half-maximal activity concentration (AC50) is 17.9 µM (active).
